# Bioassay records (PubChem BioAssay)
# KDM5B inh – inhibitors of human KDM5B histone demethylase | Q9UGL1 | KDM5B demethylase, FDH-coupled NADH fluorescence (FDH is formaldehyde dehydrogenase) | Potency, µM (doses to about 57.7 µM), actives largely listed as inhibitors | 2.6% of 220,000 active | AID 1347165; active means well fitted inhibition curve with a large enough effect; further: nearly all actives have a fitted effect of over 70% in size
#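 KDM5BΔAP (200 nM final) in 50 mM HEPES pH 7.5, 0.01% Tween-20 was preincubated 10 min at RT with compound over a concentration range. Substrate mix (H3K4me3 12.5 µM, α-KG 25 µM, Fe²⁺, ascorbate, NAD⁺, FDH) was added, and NADH fluorescence change over 30 min gave dose-response curves.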
# Hits are given with their value; - = inactive. The full list was thinned out, with hits kept by preference.
SMILES,KDM5B inh
Cn1cc(CNC(=O)C2CCN(c3nc(-c4ccccc4)nc4c3CCC4)CC2)cn1,-
Cc1ccc(-c2cc3c(=O)n(CCNC(=O)c4ccc(Cl)cc4)ccn3n2)cc1C,14µM
Cn1ncc2c(C(=O)NCc3cccnc3)cc(-c3ccc([S+](C)(=O)[O-])cc3)nc21,79.4µM
CN(C)c1ccc(C(=O)N2CCc3c(sc4ncnc(N)c34)C2)cc1,-
O=C1Nc2ccc(-c3cccc(C(F)(F)F)c3)cc2C(=O)N2CCN(C(=O)COc3ccccc3)C[C@H]12,-
CSc1ccc(NC(=O)C2CCCCC2)cc1,-
CCCn1c(C)cc(C(=O)COC(=O)Cn2cnc3c2c(=O)n(C)c(=O)n3C)c1C,-
Cc1ccc(NC(=S)NCC2(C)CC(NC(=S)Nc3ccc(C)cc3C)CC(C)(C)C2)c(C)c1 (stereo not drawn),-
Cc1nnc2n1CCC(N(C)C(=O)c1ccc3[nH]ccc3c1)CC2 (stereo not drawn),-
COc1ccc(Cl)cc1-c1ccc2c(c1)C(=O)N1CCN(C(=O)c3ccc(N(C)C)cc3)C[C@@H]1C(=O)N2,32µM
Cc1noc2ncnc(N3CCCC(C(=O)NC(C)C)C3)c12 (stereo not drawn),-
COc1ccc(-c2noc([C@@H]3CCCN3C(=O)Cc3ccc(C)cc3)n2)cc1OC,32µM
COc1ccccc1Oc1ccc2c(c1)C(=O)N(CC1CCCO1)C2=O (stereo not drawn),-
CC(C)C[C@@H]1N[C@H](C(=O)N2CCC(O)(c3ccccc3)CC2)Cc2cn(C)c3cccc1c23,-
Cc1ccccc1OCC(=O)OCC(=O)c1ccc(Cl)cc1,-
COc1ccc2c(c1)C=C(C(=O)Nc1ccc3ccc(=O)oc3c1)C=CO2,-
CCc1ccc(C(=O)CSc2n[nH]c(CC)n2)cc1,-
CCOCCn1c(SCC(=O)OCC)nc2c1c(=O)[nH]c(=O)n2C,-
CNC(=O)c1ccc2c(c1)OCCN(c1ccccc1)C2,-
O=C1Nc2ccc(-c3cccc(C(F)(F)F)c3)cc2C(=O)N2CCN(C(=O)c3cccc(F)c3)C[C@H]12,-
O=C(NCc1cccnc1)c1cc(S(=O)(=O)C2CCS(=O)(=O)C2)ccc1F (stereo not drawn),-
CC(C)n1nc(C(=O)N2CCSCC2)c2ccccc2c1=O,-
CCCOc1ccc(CN2C[C@@H](CO)[C@H](c3ccccn3)C2)cc1,-
COCCCNC(=O)C1CCCN(Cc2ccncc2)CCC(=O)NCC1 (stereo not drawn),25µM
c1cnc(N2CCOCC2)c(OC2CCNC2)n1 (stereo not drawn),-
SMILES,KDM5B inh
CN(CC(=O)N1CCc2ccccc2C1)S(=O)(=O)c1ccc(Cl)cc1,-
O=[S+]1([O-])NC2(CCN(Cc3ccc(Cl)s3)CC2)COc2ccccc21,70.8µM
c1ccc(-c2nc(C3CC3)no2)c(OC2CNC2)c1,-
C[S+](=O)([O-])N1CCC(Cn2ccc3c(N4CCOCC4)nc(-c4cccc5[nH]ccc45)cc32)CC1,-
O=C(c1ccc(C#Cc2ccccc2)cc1)N1CCN(Cc2ccccc2)CC1,-
CC(=O)Nc1ccc(C(=O)NC2CCN(c3cc(-c4ccccc4)[nH]n3)CC2)cc1,-
CCN1C(SCC(=O)Nc2ccccc2)=NS(=O)(=O)c2ccccc21,-
O=C(C1CCCO1)N1CCc2c(n(Cc3cccnc3)n(CCc3ccccc3)c2=O)C1 (stereo not drawn),-
COc1cccc(F)c1-c1ncc2c(n1)OCCN(c1cccc(C(F)(F)F)c1)C2=O,-
C#CCNC(=O)[C@@H]1Cc2cn(CC#CC)c3cccc(c23)[C@H](CC(C)C)N1,-
CCOc1ccc(C(=O)NCCc2csc(-c3cccc(C)c3)n2)cc1,-
COc1ccc(CNC(=O)N2CCC(Cc3nc(-c4ccncc4)n[nH]3)C2)cc1 (stereo not drawn),-
CC1(c2ccc3c(c2)OCO3)NC(=O)N(Cc2coc(-c3cccs3)n2)C1=O (stereo not drawn),-
Cc1ccc(O)c(C(=O)c2cc(C#N)c(=O)n(-c3ccccc3C(=O)O)c2)c1,-
O=C1CC(c2ccccc2)N(C(=O)CNC(=O)c2cnccn2)CCCCCN1 (stereo not drawn),-
O=C(CSc1nnc(-c2ccc(Cl)cc2)n1CC1CCCO1)Nc1ccc2c(c1)OCO2 (stereo not drawn),-
Cc1ccc(F)cc1NC(=O)CSc1ncc(-c2ccc(F)cc2)o1,-
N#CCCN(C(=O)COc1ncnc2sc3c(c12)CCCC3)c1ccccc1,-
COCCOc1cc(-c2noc([C@@H]3CCCN3Cc3ccc(NC(C)=O)cc3)n2)ccn1,-
C=CCOc1ccc(/C=C(\C#N)c2nc3cc(C)c(C)cc3[nH]2)cc1OC,-
Cc1ccc(NC(=O)C2CCCC2)cc1,-
COc1ccc(NC(=O)CSC2=C(C#N)C(c3ccc(Cl)cc3)C(C(C)=O)=C(C)N2)cc1 (stereo not drawn),-
COc1ccc(S(=O)(=O)NCCNc2cc(C)nc3ccnn23)cc1,28µM
O=c1c2ccccc2ncn1Cc1ccccc1,-
Cc1cc2nc(-c3cccc(NC(=O)c4cccnc4)c3)oc2cc1C,-
SMILES,KDM5B inh
O=C(Nc1ccccc1)N1C[C@@H]2C[C@H](C1)c1ccc(-c3cccc(C(F)(F)F)c3)c(=O)n1C2,32µM
CN(Cc1cccc(F)c1)C(=O)c1cccc(NS(C)(=O)=O)c1,-
Cc1cc(C[C@@H]2COC[C@@H]2NC(=O)CCc2nc(-c3ccccc3C)no2)on1,-
Cc1ccc(-c2cnc(-c3c(N)sc4c3CCCC4)s2)cc1,-
Cc1cc(=O)oc2cc(OC(C)C(=O)NCc3cccnc3)c(Cl)cc12 (stereo not drawn),-
Cc1ccccc1-c1nc2cnccn2c1NCCC(=O)NC1CCCCC1,28µM
CC(C)NC(=O)CCc1ncc(-c2c(F)cccc2F)o1,-
Cc1cccc(-n2nc(-c3c(C)nc4scc(CC(=O)N5CCCC5)n4c3=O)cc2C)c1,28µM
O=C(NCCc1cccc(F)c1)C1CC(=O)N(c2n[nH]c3cccc(F)c23)C1 (stereo not drawn),22µM
CN(Cc1ccc(-c2ccccc2)cc1)C(=O)c1ccc(F)cc1,-
Cc1ccc(-c2cc3c(=O)n(CCNC(=O)c4cccc(N(C)C)c4)ccn3n2)cc1C,18µM
CC1(C)[C@H]2CC[C@@H](CNC(=O)c3ccccc3Cl)[C@@H]1C2,-
O=C(c1nccs1)c1cccnc1N1CCNCC(O)C1 (stereo not drawn),10µM
O=c1[nH]c(N2CCOCC2)nc2c1CCN(Cc1cccc(Cl)c1)CC2,-
Cc1ccc(C2CC2C(=O)O)cc1 (stereo not drawn),-
CC(=O)Nc1ccc(NC(=O)c2cc(-c3ccccn3)nc3ccccc23)cc1,-
O=C(O)/C(=C/c1cccs1)c1cccs1,-
Cc1cc(C)c(CNC(=O)c2nc(-c3ccccc3C)cc3c2ccn3C(C)C)c(=O)[nH]1,-
Cc1cc(C)c(CNC(=O)c2nc(-c3ccccc3O)cc3c2ccn3C(C)C)c(=O)[nH]1,-
COc1cc(OC)cc(C(=O)Nc2cccc(-c3nncn3C)c2)c1,-
O=C(N[C@@H](Cn1cc(Cl)c(=O)[nH]c1=O)C(=O)O)C1CCC1,-
O=CNNC(=S)Nc1ccccc1C(F)(F)F,-
COc1ccc(-c2nc3nccc(-c4ccsc4)n3n2)c(OC)c1,18µM
COCC(=O)Nc1ccc2ncnc(N3CCCCC3)c2c1,-
CCn1ncc(Cl)c1CNC(=O)C1CCCN(S(=O)(=O)c2cnn(C)c2)C1 (stereo not drawn),-
COc1cc(F)ccc1-c1cc(C(=O)NCCc2cnc[nH]2)c2c(c1)N(C)CCO2,39.8µM
CC(C)CNC(=O)CCc1cccnc1,-
O=C(NCCc1ccncc1)C1CC(=O)N(c2n[nH]c3cccc(F)c23)C1 (stereo not drawn),-
